Test results published in PubChem BioAssay AID720534 (National Center for Advancing Translational Sciences (NCATS), 2013).
Among all 1,600 compounds or so, about 990 (62%) were called active. Not shown: some 30% with an inconclusive outcome. Calls come from the whole dose curve; as a rule, active = well fitted inhibition curve with a large enough effect; inconclusive = small, poorly fitted or top-dose-only effect; inactive = no such curve, though single readings can be large or run the other way. So high a share suggests a set chosen from earlier hits. The entries come from a sample that favours actives as a whole.

Test: qHTS for Inhibitors of TGF-b: Confirmation of Cherry Picks; note: nearly all actives have a fitted effect of over 65% in size
Conditions: HepG2 CAGA-GFP TGF-b reporter, GFP fluorescence, 18 h; cells stimulated with TGF-beta, 500 pg/mL
Text: TGF-b is a main component in the TGF-b signaling pathway which plays diverse roles in cellular and development pathways. TGF-b is mediated through transcription factors called "Smads". Although the Smad-dependent pathway is the primary canonical TGF-b signaling mode, TGF-b1 can also activate alternative signaling pathways, including those involving MAPK (ERK, JNK and p38). This interaction may mediate or enhance Smad-dependent responses, or can exert Smad-independent effects. The complexity of this signaling cascade allows the TGF-b superfamily to perform unique, overlapping or redundant functions. We believe that targeting the TGF-beta pathway at the Smad-transcription factor level may eliminate the consequences of disrupting the entire pathway and offer specificity without affecting other signaling pathways. Smad3 is the primary transducer of TGF-b's signals and Smad3 regulates many functions attributed to TGF-b signaling. We hypothesize that Smad3 inhibitors will selectively eliminate Smad3-specific TGF-beta signals without undesired off-target effects. We aim to identify Smad3-small molecule antagonists using a quantitative high throughput screening (qHTS) approach. In this assay, hits identified from the primary screen were re-tested. MH087449NIH Chemical Genomics Center [NCGC] NIH Molecular Libraries Probe Centers Network [MLPCN] MLPCN Grant: MH087449 Assay Submitter (PI): Sushil Rane, National Institute of Diabetes and Kidney Diseases
Suspensions of trypsinized HEPG2 CAGA-GFP cells were dispensed into white, tissue culture-treated, solid 1536-well plates at 5uL/well (1000 cells/well final concentration) in DMEM medium supplemented with 1% FBS. Plates were incubated at 37 degrees C for 2 hours, after which 23 nL of compounds or DMSO were delivered to each well using a pin tool. One uL of recombinant TGF-beta in DMEM (1% FBS) was then dispensed (500 pg/mL final concentration), and plates were incubated at 37 degrees C for 18 hours. The plates were measured on an Acumen eX3 Explorer plate reader for GFP fluorescence (ex488/em500-530). GFP values were calculated by determining the mean GFP fluorescence of individual cells, and compiling these values for each well to determine a total well GFP signal. The %Activity was determined from the corrected fluorescence values. A titration of the known TGF-B inhibitor SB431542 was included to monitor plate performance, while unstimulated HEPG2 (-TGF-B) control wells were used to normalize %Activity of identified inhibitors; unstimulated wells corresponded to 100%Activity (full inhibition), while stimulated cell controls (+DMSO) were used to normalize 0%Activity (no inhibition). Concentration-response curves were fitted to the signals arising from the resulting fluorescence. The concentration-effect curves were then classified based on curve quality (r2), response magnitude and degree of measured activity, and compounds were subsequently categorized based on their curve class.
Potency is the fitted concentration of half-maximal effect.

Structure (SMILES) | Potency
O=Cc1cn(Cc2ccc(F)cc2Cl)c2ccccc12 | 9.2 µM (active)
COC(=O)C1=C(c2cc3ccccc3o2)C[C@@H]2CC[C@H]1N2C(=O)NC1CCCCC1 | 20.6 µM (active)
CC[C@H]1CN2CCc3cc(OC)c(OC)cc3[C@@H]2C[C@@H]1C[C@H]1NCCc2cc(OC)c(OC)cc21 | 0.0231 µM (active)
CCC(C)(O)C(=O)OC1C(=O)OC2CC3C(C)=CC(=O)C(O)C3(C)C3C4(O)OCC23C1C(C)C4O (stereo not given) | 0.291 µM (active)
CN(C(=O)c1cccc(NC(=O)Cc2cccc([N+](=O)[O-])c2)c1)C1CCCCC1 | 13 µM (active)
